# PubChem BioAssay (NCI)
# About 83,000 compounds went through this panel and 20% of them were active in at least one assay; those are over-represented in the sample as a whole.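 The test compound was applied at a single concentration to cells in 96-well plates for 48 hours, and percent growth was recorded.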 Unmarked numbers belong to inactive results. Activity calls are given as the source filed them. Rule for the calls: active = growth percent below 10; inactive = the rest.
# Experiments:
# Assay in all cases: NCI-60 one-dose screen, 48 h (100 = growth as untreated, 0 = no growth, -100 = all killed)
# Details in all cases: 10 µM unless noted
# [1] = tested on: HCT-15 colon
# [2] = tested on: HT29 colon
# [3] = tested on: SNB-75 CNS
# [4] = tested on: SNB-19 CNS
# [5] = tested on: U251 CNS
# [6] = tested on: PC-3 prostate
# [7] = tested on: SK-MEL-5 melanoma
# [8] = tested on: UACC-62 melanoma
# [9] = tested on: LOX IMVI melanoma
# [10] = tested on: SK-MEL-28 melanoma
# [11] = tested on: SK-MEL-2 melanoma
# [12] = tested on: EKVX NSCLC
# [13] = tested on: SN12C renal
# [14] = tested on: UO-31 renal
# [15] = tested on: TK-10 renal
# [16] = tested on: ACHN renal
# [17] = tested on: CAKI-1 renal
# [18] = tested on: A498 renal
# [19] = tested on: CCRF-CEM leukemia
# [20] = tested on: MOLT-4 leukemia
SMILES,growth [1],growth [2],growth [3],growth [4],growth [5],growth [6],growth [7],growth [8],growth [9],growth [10],growth [11],growth [12],growth [13],growth [14],growth [15],growth [16],growth [17],growth [18],growth [19],growth [20]
Cc1ccc2[nH]c(=O)c3c(c2c1)OC(N)=C(C#N)C31C(=O)c2cccc3cccc1c23 (stereo not given),105%,95.6%,84.4%,97.1%,95.2%,89.3%,94.3%,88.9%,93.5%,98.7%,110%,102%,97.8%,77.7%,123%,95.5%,90.9%,107%,95.3%,88.1%
CCOc1ccc(/C=N\N=C\c2ccc(OCC)cc2)cc1,7.98% (active),34.5%,112%,98.3%,74.4%,67.1%,88.3%,79.9%,70.5%,105%,39.3%,103%,80.4%,79%,86.8%,9.41% (active),46.3%,108%,118%,81%
COc1cc(C(=O)c2c(-c3ccccc3)oc3c(OC)cccc23)cc(OC)c1O,13.5%,6.79% (active),22.2%,25.8%,18.8%,23.5%,19.7%,39.3%,16.1%,62.7%,62%,44.9%,27.1%,46.2%,64.6%,28.1%,33.1%,-26.1% (active),13.8%,18.7%
CN(C)c1ccc(/C=C/C(=O)c2ccccc2)cc1,62.1%,62.5%,100%,90.4%,69.3%,71.6%,89.3%,93.1%,78.3%,96.8%,93.5%,97.9%,84.8%,67.5%,74.5%,109%,97.1%,74%,66.1%,76.3%
Cc1[nH]c(C(=O)Nc2ccc(C(N)=O)cc2NC(C)C)c(Cl)c1Cl,92.9%,106%,69%,103%,91.4%,77.4%,88.1%,91.4%,96.2%,105%,101%,87%,105%,66%,120%,96.5%,94.1%,69.7%,94.2%,86%
COc1cc(C2=NN(C(C)=O)C(c3ccc(N(C)C)cc3)C2)cc(OC)c1OC (stereo not given),102%,108%,96.2%,89.8%,97.3%,105%,91.1%,87.9%,96.5%,106%,90%,94.7%,86.4%,79.6%,109%,91.8%,15.3%,76%,14.6%,80.8%
COc1ccc2c(c1)c(-c1nonc1-c1cn(C)c3ccc(OC)cc13)cn2C,25.4%,13.1%,24%,36.8%,33.7%,50.1%,38%,26.3%,39.7%,60.8%,41.8%,47.4%,43.8%,49%,71.2%,51.7%,31.9%,18.4%,26.6%,25.4%
COc1cc(-c2nc(NC(C)=O)sc2-c2ccnc(NCCNS(=O)(=O)c3ccccc3)n2)ccc1Cl,31.7%,3.97% (active),15.7%,53.9%,31.5%,16.3%,1.64% (active),23%,32.1%,35.6%,-12.6% (active),45.4%,48.2%,63.3%,39.5%,44%,57.9%,27.1%,13%,15.5%
C[N+](C)(C/C=C/c1ccccc1)Cc1ccccc1,97.8%,91.9%,87.5%,104%,102%,97%,95.6%,99.3%,89%,102%,93.7%,92.7%,101%,82.4%,96.3%,99.4%,97.2%,94.6%,149%,103%
Cc1c2cc[nH]c(=O)c2c(C)c2c1[nH]c1ccc(OC(=O)c3ccccc3)cc12,27.9%,34.1%,39.9%,45%,29.2%,35.9%,-26.9% (active),28.5%,13.7%,25.2%,23.7%,19.7%,32.3%,12.9%,34%,-9.28% (active),29.1%,61.2%,29.4%,6.99% (active)
CC(=O)c1cc(-c2ccccc2N)n(-c2ccc3c(c2)OCO3)c1C,13.4%,6.88% (active),22.8%,18.6%,14.7%,30.1%,2.46% (active),25.3%,35.1%,52.4%,51.6%,50.9%,29.1%,40.2%,45.6%,21.2%,41.7%,-12% (active),11.8%,16.1%
N/C(=N\c1nc2ccccc2s1)NC(=NC1CCCCC1)NC1CCCCC1,1.34% (active),6.19% (active),23.1%,4.28% (active),-56.2% (active),24.2%,-74.8% (active),52.8%,-100% (active),-73.8% (active),41%,45.7%,33.8%,20.1%,69.2%,17.1%,23.2%,45.8%,-1.74% (active),4% (active)
CC1COCC(C)N1C1=C(Cl)C(=O)c2ccccc2C1=O (stereo not given),36.6%,89.7%,120%,96.4%,45.6%,47.2%,66.5%,76.6%,7.84% (active),87%,23.9%,89.9%,81.7%,59%,75.7%,28.9%,65.4%,109%,19.4%,9.7% (active)
CCNCc1ccc(O)c2ncccc12,28%,95.9%,31.1%,24.2%,17.7%,23.4%,6.19% (active),25%,31%,65.6%,15.4%,25.1%,34%,18.1%,5.97% (active),22.7%,35.3%,59.5%,27.3%,29%
O=C(CCCCCCN1CC(=O)N2[C@@H](c3ccc(Cl)cc3)c3[nH]c4ccccc4c3C[C@H]2C1=O)NO,101%,76.6%,27.1%,67.1%,71.1%,43.5%,61.8%,34.5%,-63.6% (active),46.3%,80.7%,85.6%,65.7%,59.7%,110%,78.8%,60.9%,67.2%,18.7%,32.3%
CCC(CC)(N(CC(=O)O)CC(=O)O)C(CC)(CC)N(CC(=O)O)CC(=O)O,131%,89.9%,108%,107%,102%,85.1%,105%,102%,98.6%,108%,112%,117%,94.8%,103%,103%,116%,98.4%,126%,93%,107%

SMILES,growth [1],growth [2],growth [3],growth [4],growth [5],growth [6],growth [7],growth [8],growth [9],growth [10],growth [11],growth [12],growth [13],growth [14],growth [15],growth [16],growth [17],growth [18],growth [19],growth [20]
O=C1/C(=C/c2ccc(C(F)(F)F)cc2)COc2ccc(O)c(O)c21,-6.49% (active),8.23% (active),33.4%,27.1%,-50.6% (active),-36.1% (active),68.5%,12.2%,-90.8% (active),72.1%,98%,52.3%,-58.6% (active),-98.9% (active),11.9%,-57.6% (active),-23.6% (active),116%,-3.75% (active),-1.49% (active)
COc1cc(C(=O)/C=C/c2ccc(N3CCN(C)CC3)cc2)cc(OC)c1OC,92.5%,94.7%,82.2%,95.3%,99.5%,99.3%,103%,86.8%,90.4%,103%,107%,88.6%,98.5%,73.2%,110%,97.6%,90.9%,108%,105%,98%
Cc1ccc2[nH]c(-c3ccc(S(C)(=O)=O)cc3)c(/C=N/N=C(N)N)c2c1,35.3%,16.7%,65.4%,57.1%,33.4%,39.9%,29.1%,41.5%,47.3%,71.2%,43.2%,90.2%,56.9%,60%,90.9%,63%,52.3%,38.2%,37.2%,41.6%
CCOC(=O)c1c(NC(=O)c2ccc(C(C)(C)C)cc2)sc2cc(O)ccc12,70.3%,80.6%,104%,111%,96.9%,105%,98.1%,101%,87%,99.1%,112%,94.9%,99.6%,70.4%,129%,97.5%,85.9%,88.8%,80.1%,82.3%
C/C(=C(\c1ccc(OCCN2CCCCCC2)cc1)c1ccc(OC(=O)Cc2ccccc2)cc1)c1ccc(Cl)cc1,-15.5% (active),-8.13% (active),39.7%,63.1%,8.22% (active),41.9%,40.1%,-5.48% (active),-94.5% (active),-27.3% (active),52.9%,56.4%,28.9%,44.1%,68.6%,62.3%,48.7%,79%,6.31% (active),-6.79% (active)
COc1cc2c(cc1O)[C@@]1(C)[C@H](c3ccccc3Br)OC(=O)N1CC2,94.9%,96.7%,102%,95.2%,89.3%,71.3%,68%,72.1%,90.6%,99.1%,89.8%,82%,87.6%,85.3%,91.9%,83.2%,92.5%,89.6%,83%,90.8%
O=C(/C=C/C12c3ccccc3C(c3ccccc31)C1C(=O)NC(=O)C12)c1ccc(F)cc1 (stereo not given),-10.6% (active),-3.81% (active),7.89% (active),10.6%,-44.4% (active),8.91% (active),10.8%,-55.6% (active),-53.9% (active),6.45% (active),-52.2% (active),19.1%,11.2%,15.8%,16.8%,4.11% (active),16.7%,-6.86% (active),-0.929% (active),2.98% (active)
O=C(O)CCCc1cnc2c3sccc3nc(SCc3c(Cl)cccc3Cl)n12,36.9%,15.6%,16%,41%,29.5%,50.7%,52.9%,21.2%,39.9%,75.3%,20.6%,63%,57.2%,49%,65.3%,61.1%,42.2%,46.1%,31.2%,50.5%
COc1cc(C(=O)C(=O)c2cc(OC)c(O)c(OC)c2)cc(OC)c1O,103%,103%,91.6%,99.8%,98.4%,112%,104%,89.8%,97%,107%,115%,104%,91.3%,98.6%,95.8%,98%,105%,92.5%,88.3%,108%
O=C1Nc2ccccc2C2c3cccn3-c3ccccc3N12 (stereo not given),53.9%,31.7%,40%,88.9%,60.2%,66.9%,80%,57.6%,74.2%,94.1%,52%,81.8%,90.3%,70.4%,73.1%,94.8%,80.8%,73.9%,80.9%,77.5%
COc1ccc(C/C(C)=C(\c2ccc(O)cc2)c2ccc(OCCN3CCCC3)cc2)cc1,102%,88.4%,94.2%,103%,106%,96.8%,111%,102%,98.3%,97%,100%,101%,100%,86.1%,121%,97.1%,97%,91.7%,92.3%,85.3%
COc1ccc(C(C)=O)cc1S(N)(=O)=O,107%,86%,101%,99.7%,98.6%,85.7%,104%,94.7%,106%,106%,87.9%,106%,101%,90.7%,81.4%,102%,93.8%,101%,96.8%,86.4%
CC1CN=C(c2cccc(-c3ccc(-c4ccccc4)o3)c2)N1 (stereo not given),-57.5% (active),-43.6% (active),58.7%,25.8%,-24.3% (active),11.2%,-93.3% (active),-62.2% (active),-85.7% (active),-76.3% (active),-69.7% (active),37.2%,32.2%,-0.664% (active),30.1%,-21.8% (active),5.69% (active),25.7%,-13.4% (active),-16.5% (active)
CN1CCN(c2ccc(NC(=O)c3cncnc3Nc3ccc4c(ccn4Cc4cccc(F)c4)c3)cc2)CC1,-6.2% (active),-39.8% (active),67.4%,77.7%,6.24% (active),66.2%,59.6%,54.3%,-80.9% (active),-85.2% (active),98.1%,86.1%,71.5%,46.3%,101%,58.5%,75.5%,77%,11.6%,-2.02% (active)
O=C(c1ccc(F)c(Cl)c1)N1c2ccccc2Sc2ccccc21,27.2%,36.2%,68.6%,77%,39.4%,40.3%,34.4%,25.7%,41.2%,61.7%,65.2%,74.1%,99.2%,72.9%,85.2%,104%,53.4%,61.7%,58.4%,44.1%
